Test results reported in PubChem BioAssay.
Activity calls are given as the source filed them. Unless noted, no rule for the calls is given here.

How the values were obtained:
[1] = resazurin metabolic signal in HepG2 cells – cell-based, resazurin fluorescence, 24 h, PK04 Diversity Set, profiling panel (AID 1172); conditions: HepG2 viability, higher = more signal
[2] = budding yeast growth changes without added modifier – OD600, strain BY4716, 24 h, basal condition, primary screen (AID 1173); conditions: S. cerevisiae BY4716 growth, OD600, 24 h; higher = more signal, called active from +8 up or from −8 down
[3] = viability profiling in MM1S myeloma cells – cell-based, resazurin fluorescence, basal, 24 h, PK04 Diversity Set, profiling panel (AID 1174); conditions: higher = more signal, called active from +8 up or from −8 down;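 also: MM1S multiple myeloma cell line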
[4] = target: Dihydroorotate dehydrogenase (quinone), mitochondrial (Plasmodium falciparum (isolate 3D7)) (UniProt Q08210); experiment: inhibition of P. falciparum DHODH – biochemical, C-terminal His tag, absorbance 600 nm, primary screen (AID 1175); conditions: PfDHODH enzyme, DCIP absorbance 600 nm; higher = more signal, called active from +8 up or from −8 down;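 also: recombinant parasite enzyme with a five histidine tag at its C terminus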
[5] = inhibition of PAO1 biofilm formation – strain PAO1, LB-PBS medium, absorbance 600 nm, primary screen (AID 1176); conditions: P. aeruginosa PAO1 growth/biofilm, A600, 12 h; higher = more signal
[6] = growth modulation of vineyard yeast isolate – strain RM11-1a, OD600, basal, 24 h, primary screen (AID 1177);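 also: cultures grown under basal conditions with no added stressor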; conditions: S. cerevisiae RM11-1a growth, OD600, 24 h; higher = more signal, called active from +8 up or from −8 down
[7] = growth of efflux-deficient E. coli DRC39 – strain DRC39, OD650, 24 h, E. coli filamentation inducers, primary screen (AID 1178);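 also: growth measured as culture turbidity by optical density at 650 nm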; conditions: E. coli DRC39 acrAB, higher = more signal, called active from +8 up or from −8 down
[8] = growth of efflux-deficient E. coli DRC39 – strain DRC39, OD650, 48 h, E. coli filamentation inducers, primary screen (AID 1179);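 also: screen aims at cell division blockers that make cells filament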; conditions: E. coli DRC39 delta-acrAB growth, higher = more signal, called active from +8 up or from −8 down
[9] = viability profiling in RPMI8226 myeloma cells – cell-based, resazurin fluorescence, basal, 24 h, PK04 Diversity Set, profiling panel (AID 1180); conditions: higher = more signal;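 also: RPMI8826 multiple myeloma cell line at 5000 cells per well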
[10] = target: E3 ubiquitin-protein ligase XIAP (Homo sapiens) (UniProt P98170); experiment: small molecules binding XIAP protein – biophysical, small-molecule microarray, fluorescence 635 nm, primary screen (AID 1181); conditions: higher = more signal;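 also: score merges 667 nm emission and signal to noise over triplicate slides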
[11] = tested on: XIP peptide (Xip251-270) binding; experiment: XIP fragment 251-270 binding compounds – biochemical, small-molecule microarray, fluorescence 635/667 nm, 0.1 µg/mL protein, primary screen (AID 1182); conditions: fluorescent protein binding, 635 nm, higher = more signal, called active from +8 up or from −8 down
XIP peptide (Xip251-270) = experiment: compounds binding XIP fragment 251-270 – biochemical, small-molecule microarray, fluorescence 635/667 nm, 0.5 µg/mL protein, primary screen (AID 1183); conditions: fluorescence 635 nm, higher = more signal
[12] = blood-stage malaria parasite viability loss – strain 3D7, DAPI fluorescence, 100 nL, primary screen (AID 1184);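 also: parasites grown inside human red blood cells in medium with human serum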; conditions: P. falciparum 3D7 growth, 3 d, higher = more signal
[13] = target: Homeobox protein Hox-A13 (Mus musculus) (UniProt Q62424); experiment: disruptors of Hoxa13 oligonucleotide interaction – biochemical, fluorescence polarization, labeled oligonucleotide, primary screen (AID 1185); conditions: Hoxa13:DNA binding, 15 min, higher = more signal, called active from +8 up or from −8 down
[14] = blockers of DNA damage checkpoint Chk1 activation – imaging, HeLa, hydroxyurea, phospho-Chk1 antibody, percent positive cells, primary screen (AID 1186); conditions: hydroxyurea-induced phospho-Chk1 immunofluorescence imaging, higher = more signal
[15] = blockers of DNA damage checkpoint Chk1 activation – imaging, HeLa, hydroxyurea, phospho-Chk1 nuclear intensity, primary screen (AID 1187); conditions: hydroxyurea-induced phospho-Chk1 immunofluorescence imaging, higher = more signal

Chain of Dihydroorotate dehydrogenase (quinone), mitochondrial (Plasmodium falciparum (isolate 3D7)) (Q08210 whole entry, looked up): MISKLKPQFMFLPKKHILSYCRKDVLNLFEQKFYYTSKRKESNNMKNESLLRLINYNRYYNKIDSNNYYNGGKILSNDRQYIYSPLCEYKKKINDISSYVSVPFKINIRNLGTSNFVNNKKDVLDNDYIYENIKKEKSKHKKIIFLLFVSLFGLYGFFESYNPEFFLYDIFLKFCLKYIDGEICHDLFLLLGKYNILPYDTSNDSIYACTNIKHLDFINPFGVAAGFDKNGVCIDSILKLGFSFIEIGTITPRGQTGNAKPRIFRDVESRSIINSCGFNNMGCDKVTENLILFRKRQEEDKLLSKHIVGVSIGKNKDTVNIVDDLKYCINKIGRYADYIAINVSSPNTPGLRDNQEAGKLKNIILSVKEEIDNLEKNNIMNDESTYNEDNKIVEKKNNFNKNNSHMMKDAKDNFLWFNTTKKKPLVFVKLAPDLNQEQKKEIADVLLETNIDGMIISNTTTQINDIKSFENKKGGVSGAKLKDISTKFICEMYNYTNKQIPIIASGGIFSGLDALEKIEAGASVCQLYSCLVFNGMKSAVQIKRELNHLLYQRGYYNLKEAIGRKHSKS
Chain of E3 ubiquitin-protein ligase XIAP (Homo sapiens) (P98170 whole entry, looked up, the tested form may be a part): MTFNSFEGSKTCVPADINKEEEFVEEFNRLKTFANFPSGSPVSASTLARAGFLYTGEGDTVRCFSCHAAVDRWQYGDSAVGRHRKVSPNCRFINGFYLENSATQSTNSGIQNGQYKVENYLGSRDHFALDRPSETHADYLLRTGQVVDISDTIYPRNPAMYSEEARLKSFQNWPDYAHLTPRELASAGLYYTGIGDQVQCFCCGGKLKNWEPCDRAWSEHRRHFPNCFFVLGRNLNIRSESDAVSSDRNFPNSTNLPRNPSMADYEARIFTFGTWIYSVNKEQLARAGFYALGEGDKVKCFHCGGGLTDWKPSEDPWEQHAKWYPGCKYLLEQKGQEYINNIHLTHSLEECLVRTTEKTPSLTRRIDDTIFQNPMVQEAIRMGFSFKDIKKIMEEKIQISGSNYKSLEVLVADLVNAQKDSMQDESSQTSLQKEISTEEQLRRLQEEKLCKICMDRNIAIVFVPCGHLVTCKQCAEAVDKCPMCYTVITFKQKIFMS
Chain of Homeobox protein Hox-A13 (Mus musculus) (Q62424 whole entry, looked up): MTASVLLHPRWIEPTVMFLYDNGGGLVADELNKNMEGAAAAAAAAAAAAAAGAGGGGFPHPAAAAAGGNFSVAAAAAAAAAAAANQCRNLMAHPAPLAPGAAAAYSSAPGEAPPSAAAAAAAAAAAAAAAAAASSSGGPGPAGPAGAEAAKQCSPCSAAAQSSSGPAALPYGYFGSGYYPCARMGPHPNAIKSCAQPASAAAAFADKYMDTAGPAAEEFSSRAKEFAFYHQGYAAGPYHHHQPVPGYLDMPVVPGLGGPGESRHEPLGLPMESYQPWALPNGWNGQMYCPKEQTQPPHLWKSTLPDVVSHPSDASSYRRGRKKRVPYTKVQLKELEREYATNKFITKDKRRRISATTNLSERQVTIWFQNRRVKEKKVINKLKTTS

| SMILES | z-score [1] | z-score [2] | z-score [3] | composite z-score [4] | z-score [5] | z-score [6] | z-score [7] | z-score [8] | z-score [9] | composite z-score [10] | composite z-score [11] | composite z-score (XIP peptide (Xip251-270)) | z-score [12] | z-score [13] | z-score [14] | z-score [15] |
| --- | --- | --- | --- | --- | --- | --- | --- | --- | --- | --- | --- | --- | --- | --- | --- | --- |
| COCCOC(=O)N1C(=O)[C@@]2(c3cc(C#CC4(O)CCCCCC4)ccc31)[C@H](C(=O)N1CCc3cc(OC)c(OC)cc3C1)[C@H]1C(=O)O[C@H](c3ccccc3)[C@H](c3ccccc3)N1[C@@H]2c1ccc(O)cc1 | -0.511 | 0.257 (inactive) | -0.263 (inactive) | 0.7 (inactive) | 1.18 (inactive) | 1.39 (inactive) | -0.282 (inactive) | -0.252 (inactive) | -0.0713 | -0.0703 | 0.424 (inactive) | 0.762 | -1.72 | -0.363 (inactive) | 0.25 (inactive) | 0.81 (inactive) |
| COC(=O)Cn1c(C(=O)N(C)C)cc2c1C[C@H]1CN(C(=O)c3ccccc3)[C@@](Cc3ccc(OC)cc3)(C(=O)OC)[C@@H]21 | -0.708 | 1.15 (inactive) | -0.667 (inactive) | 0.072 (inactive) | -0.0424 (inactive) | 0.555 (inactive) | -0.552 (inactive) | -0.263 (inactive) | -0.876 | -0.158 | 1.28 (inactive) | 0.59 | -1.62 | -5.22 (inactive) | 0.0109 (inactive) | 0.295 (inactive) |
| CCCC=C(CCC)[C@@H](NC(=O)c1ccccc1)c1ccc(C(=O)OC)cc1 | 0.295 | -0.366 (inactive) | 0.286 (inactive) | -5.83 (inactive) | 2.23 (inactive) | -0.363 (inactive) | -0.634 (inactive) | -0.078 (inactive) | -0.0265 | 0.209 | -0.0026 (inactive) | 0.222 | -0.891 | -0.72 (inactive) | 0.473 (inactive) | 0.204 (inactive) |
| CC(C)C[C@@H]1NC(=O)[C@@]23C(=O)N[C@@H](Cc4ccccc4)C2[C@H](C)[C@@]2(C)O[C@H]2C3/C=C/C/C=C\CNC(=O)[C@@H](CC(C)C)NC1=O (some centres undefined) | 0.175 | -1.08 (inactive) | -0.102 (inactive) | -0.0599 (inactive) | 0.0937 (inactive) | -0.664 (inactive) | 0.495 (inactive) | -0.323 (inactive) | 0.292 | -0.0752 | 0.549 (inactive) | 0.414 | -0.0432 | -6.77 (inactive) | -0.0685 (inactive) | 0.0529 (inactive) |
| CN(C)CCCC[C@@H]1NC(=O)[C@@H]2C[C@H](C(=O)NCc3ccc(F)cc3)[C@H](c3ccc(O)cc3)N2C1=O | -0.188 | 0.444 (inactive) | -0.0976 (inactive) | -1.14 (inactive) | 0.559 (inactive) | -0.605 (inactive) | 0.012 (inactive) | 0.0344 (inactive) | -0.0587 | -0.0448 | -0.23 (inactive) | 0.886 | -0.532 | -1.16 (inactive) | 0.336 (inactive) | 0.142 (inactive) |
| O=C1OCCC/C=C\[C@H]2OC34C=CCN(Cc5ccccc5)C(=O)[C@H]3N(CCCCCO)C(=O)[C@@H]4C12 (some centres undefined) | 0.804 | -1.08 (inactive) | 1.24 (inactive) | -0.279 (inactive) | -0.099 (inactive) | -0.581 (inactive) | 0.691 (inactive) | 0.775 (inactive) | 1.16 | -0.157 | 0.105 (inactive) | -0.6 | 0.259 | -5.04 (inactive) | -0.312 (inactive) | 0.249 (inactive) |
| CCCC[C@@H]1C[C@H]1[C@@H](NC(=O)Cc1ccccc1)c1ccc(Cl)cc1 | 1.95 | 0.0658 (inactive) | 0.625 (inactive) | -1.36 (inactive) | 0.33 (inactive) | 0.335 (inactive) | -0.704 (inactive) | -0.162 (inactive) | -4.68 | -0.0103 | 0.155 (inactive) | 0.503 | -0.0042 | -2.08 (inactive) | -0.114 (inactive) | -0.588 (inactive) |
| C=CCC(OC(C)=O)[C@@H]1[C@@H](N(Cc2ccc(-c3cccc(C(F)(F)F)c3)o2)C(=O)c2cccc3ccccc23)c2cc(OCCCO)ccc2N1C(=O)c1ccc2ccccc2c1 (some centres undefined) | -0.0598 | -0.988 (inactive) | -0.416 (inactive) | -0.0361 (inactive) | -0.464 (inactive) | 0.204 (inactive) | 0.807 (inactive) | 0.489 (inactive) | -0.311 | -0.04 | 0.184 (inactive) | -0.563 | -2.73 | -2.32 (inactive) | -0.675 (inactive) | -0.36 (inactive) |
| COc1cc2c(cc1O)C(c1ccc(CN3CCCC3)cc1)N(Cc1cccc(OC(F)(F)F)c1)CC2 (centres undefined) | -2.98 | -16.5 (active) | -9.24 (active) | 0.364 (inactive) | -0.103 (inactive) | -1.66 (inactive) | -4.72 (inactive) | -3.03 (inactive) | -6.78 | 0.0673 | -0.153 (inactive) | 0.156 | -2.1 | -2.99 (inactive) | 0.0325 (inactive) | 0.348 (inactive) |
